# Test results reported in PubChem BioAssay (NCI).
# The panel holds about 79,000 compounds, 15% with a hit somewhere; the sample as a whole holds those more often. A number with no mark means an inactive call. Activity calls are given as the source filed them. Rule as the data show it: active = growth inhibition above about 70%; inactive = the rest.
# Legend:
# [1] = NCI Yeast Anticancer Drug Screen. Data for the rad52 strain (AID 147);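 also: 0% = growth of vehicle-treated control cultures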; details: S. cerevisiae rad52 mutant growth inhibition, active compounds read high
# Procedure, shortened: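 DNA repair-defective yeast; compound exposure; growth scored against vehicle controls.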
# [2] = NCI Yeast Anticancer Drug Screen. Data for the wt1 strain (AID 149);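 also: 0% = growth of vehicle-treated wt1 cultures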; details: S. cerevisiae wt1 strain (SPY 50644) growth inhibition, active compounds read high
# Procedure, shortened: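 wt1 yeast, compound-treated; % growth inhibition vs vehicle control.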
# [3] = NCI Yeast Anticancer Drug Screen. Data for the rad50EPP+ strain (AID 151);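 also: 0% = growth of vehicle-treated control cultures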; details: S. cerevisiae rad50 mutant strain, active compounds read high
# Procedure, shortened: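 rad50EPP+ yeast treated with test compounds. Readout: growth vs vehicle control.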
# [4] = NCI Yeast Anticancer Drug Screen. Data for the mgt1 strain (AID 153); details: S. cerevisiae mgt1 mutant growth inhibition, active compounds read high
# Procedure, shortened: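 Growth inhibition relative to vehicle controls was scored for the mgt1 yeast strain after compound exposure.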
# [5] = NCI Yeast Anticancer Drug Screen. Data for the rad50 strain (AID 155);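 also: 0% = growth of vehicle-only cultures of the same strain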; details: S. cerevisiae rad50 strain growth inhibition, active compounds read high
# Procedure, shortened: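 Genetically altered yeast (DNA repair pathway); compound treatment; growth inhibition vs vehicle ctrl.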
# [6] = NCI Yeast Anticancer Drug Screen. Data for the mec2-1 strain (AID 157); details: S. cerevisiae mec2-1 strain, active compounds read high
# Procedure, shortened: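 Growth inhibition is read against vehicle-treated controls after compound exposure of the mec2-1 yeast strain, which is defective in DNA damage repair or cell cycle control.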
# [7] = NCI Yeast Anticancer Drug Screen. Data for the rad14 strain (AID 159);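 also: 0% = growth of vehicle-treated control cultures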; details: S. cerevisiae rad14 strain growth inhibition, active compounds read high
# Procedure, shortened: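 Test compounds were applied to a repair-deficient yeast strain. Its growth was then compared with that of cultures given vehicle alone, and inhibition was expressed relative to those controls.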
# [8] = NCI Yeast Anticancer Drug Screen. Data for the sgs1 mgt1 strain (AID 161);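 also: 0% = growth of cultures given vehicle only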; details: S. cerevisiae sgs1 mgt1 strain, active compounds read high
# Procedure, shortened: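 This yeast growth screen uses a strain with defined DNA-repair lesions; compound-treated growth is compared with vehicle-treated growth.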
# [9] = NCI Yeast Anticancer Drug Screen. Data for the CLN2oe strain (AID 163);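 also: 0% = growth of vehicle-only control cultures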; details: S. cerevisiae CLN2oe strain, active compounds read high
# Procedure, shortened: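 Compound-treated yeast; growth vs vehicle ctrl = % inhibition. Genetically altered strain (cell-cycle control).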
# [10] = NCI Yeast Anticancer Drug Screen. Data for the cln2 rad14 strain (AID 165);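 also: 0% = growth equal to vehicle treated cultures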; details: S. cerevisiae cln2 rad14 strain, active compounds read high
# Procedure, shortened: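 Growth inhibition, relative to vehicle-treated controls, is the read-out. The test organism is a yeast strain with defined genetic alterations, cln2 rad14.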
# [11] = NCI Yeast Anticancer Drug Screen. Data for the bub3 strain (AID 167); details: S. cerevisiae bub3 mutant strain, active compounds read high
# Procedure, shortened: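 Yeast carrying a defined mutation is treated with each compound, and growth is compared with that of vehicle-exposed cells to give inhibition.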
# [12] = NCI Yeast Anticancer Drug Screen. Data for the wt2 strain (AID 169);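 also: 0% = growth of vehicle-treated yeast cultures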; details: S. cerevisiae wt2 strain growth inhibition, active compounds read high
# Procedure, shortened: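 Compound exposure of yeast; growth compared with vehicle controls; inhibition reported.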
# [13] = NCI Yeast Anticancer Drug Screen. Data for the mlh1 strain (AID 171);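 also: 0% = growth of vehicle-treated control cultures of the same strain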; details: S. cerevisiae mlh1 strain growth inhibition, active compounds read high
# Procedure, shortened: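 Compounds are applied to a genetically altered yeast strain, and its growth is compared with that of vehicle-treated cultures to give percent inhibition.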
# [14] = NCI Yeast Anticancer Drug Screen. Data for the sgs1 strain (AID 173);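 also: 0% = growth of vehicle-only control cultures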; details: S. cerevisiae sgs1 mutant, active compounds read high
# Procedure, shortened: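 Compounds applied to genetically altered yeast; growth compared with vehicle-treated cultures to give % inhibition.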
# [15] = NCI Yeast Anticancer Drug Screen. Data for the mlh1 rad18 strain (AID 175); details: S. cerevisiae mlh1 rad18 strain growth inhibition, active compounds read high
# Procedure, shortened: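 Cells of a genetically altered yeast strain, deficient in DNA damage repair, were treated with compound. Their growth was then compared with that of vehicle-treated cultures to give inhibition.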
# [16] = NCI Yeast Anticancer Drug Screen. Data for the rad18 strain (AID 177); details: S. cerevisiae rad18 mutant growth inhibition, active compounds read high
# Procedure, shortened: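 Compounds are applied to a repair-deficient yeast strain, and growth is compared with that of vehicle-treated cultures to give percent inhibition.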
# [17] = at 5.0 µM (retest, dose inferred, filed as 0.5)
# [18] = at 50.0 µM (retest, dose inferred, filed as 5.0)
smiles,measurement,setting,value
CC1=C(C)C(=O)C2=C(OCCO2)C1=O,growth inhibition,[1]; at 1.2 µM,-6%
same,growth inhibition,[1]; at 3.7 µM,-8%
same,growth inhibition,[1]; at 11.0 µM,1%
same,growth inhibition,[1]; at 33.0 µM,23%
same,growth inhibition,[1]; at 100.0 µM,82% (active)
same,growth inhibition,[2]; at 1.2 µM,-4%
same,growth inhibition,[2]; at 3.7 µM,-5%
same,growth inhibition,[2]; at 11.0 µM,-5%
same,growth inhibition,[2]; at 33.0 µM,-4%
same,growth inhibition,[2]; at 100.0 µM,17%
same,growth inhibition,[3]; at 1.2 µM,-3%
same,growth inhibition,[3]; at 3.7 µM,-3%
same,growth inhibition,[3]; at 11.0 µM,5%
same,growth inhibition,[3]; at 33.0 µM,10%
same,growth inhibition,[3]; at 100.0 µM,46%
same,growth inhibition,[4]; at 1.2 µM,-8%
same,growth inhibition,[4]; at 3.7 µM,-2%
same,growth inhibition,[4]; at 11.0 µM,-2%
same,growth inhibition,[4]; at 33.0 µM,3%
same,growth inhibition,[4]; at 100.0 µM,43%
same,growth inhibition,[5]; at 1.2 µM,-3%
same,growth inhibition,[5]; at 3.7 µM,0%
same,growth inhibition,[5]; [17],-23%
same,growth inhibition,[5]; at 11.0 µM,7%
same,growth inhibition,[5]; at 33.0 µM,33%
same,growth inhibition,[5]; [18],87% (active)
same,growth inhibition,[5]; at 50.0 µM,1%
same,growth inhibition,[5]; at 100.0 µM,88% (active)
same,growth inhibition,[6]; at 1.2 µM,-3%
same,growth inhibition,[6]; at 3.7 µM,-3%
same,growth inhibition,[6]; [17],-8%
same,growth inhibition,[6]; at 11.0 µM,-5%
same,growth inhibition,[6]; at 33.0 µM,-1%
same,growth inhibition,[6]; [18],24%
same,growth inhibition,[6]; at 50.0 µM,-3.25%
same,growth inhibition,[6]; at 100.0 µM,20%
same,growth inhibition,[7]; at 1.2 µM,-1%
same,growth inhibition,[7]; at 3.7 µM,-1%
same,growth inhibition,[7]; at 11.0 µM,4%
same,growth inhibition,[7]; at 33.0 µM,17%
same,growth inhibition,[7]; at 100.0 µM,71% (active)
same,growth inhibition,[8]; [17],-10%
same,growth inhibition,[8]; [18],21%
same,growth inhibition,[8]; at 50.0 µM,29.8%
same,growth inhibition,[9]; at 1.2 µM,0%
same,growth inhibition,[9]; at 3.7 µM,-4%
same,growth inhibition,[9]; at 11.0 µM,3%
same,growth inhibition,[9]; at 33.0 µM,15%
same,growth inhibition,[9]; at 100.0 µM,27%
same,growth inhibition,[10]; [17],3%
same,growth inhibition,[10]; [18],29%
same,growth inhibition,[10]; at 50.0 µM,3.35%
same,growth inhibition,[11]; at 1.2 µM,0%
same,growth inhibition,[11]; at 3.7 µM,2%
same,growth inhibition,[11]; [17],-22%
same,growth inhibition,[11]; at 11.0 µM,9%
same,growth inhibition,[11]; at 33.0 µM,18%
same,growth inhibition,[11]; [18],35%
same,growth inhibition,[11]; at 50.0 µM,59.4%
same,growth inhibition,[11]; at 100.0 µM,48%
same,growth inhibition,[12]; at 1.2 µM,-9%
same,growth inhibition,[12]; at 3.7 µM,-12%
same,growth inhibition,[12]; at 11.0 µM,-2%
same,growth inhibition,[12]; at 33.0 µM,-13%
same,growth inhibition,[12]; at 100.0 µM,-5%
same,growth inhibition,[13]; at 1.2 µM,-4%
same,growth inhibition,[13]; at 3.7 µM,-3%
same,growth inhibition,[13]; at 11.0 µM,3%
same,growth inhibition,[13]; at 33.0 µM,14%
same,growth inhibition,[13]; at 100.0 µM,54%
same,growth inhibition,[14]; at 1.2 µM,-22%
same,growth inhibition,[14]; at 3.7 µM,23%
same,growth inhibition,[14]; at 11.0 µM,-14%
same,growth inhibition,[14]; at 33.0 µM,26%
same,growth inhibition,[14]; at 100.0 µM,88% (active)
same,growth inhibition,[15]; [17],4%
same,growth inhibition,[15]; [18],50%
same,growth inhibition,[15]; at 50.0 µM,26%
same,growth inhibition,[16]; at 1.2 µM,-5%
same,growth inhibition,[16]; at 3.7 µM,-5%
same,growth inhibition,[16]; at 11.0 µM,-4%
same,growth inhibition,[16]; at 33.0 µM,6%
same,growth inhibition,[16]; at 100.0 µM,54%
O=C(NCCCCN1CC2CCCC2C1)C(C1CCCCC1)C1CCCCC1 (stereo not drawn),growth inhibition,[1]; at 1.2 µM,11%
same,growth inhibition,[1]; at 3.7 µM,12%
same,growth inhibition,[1]; at 11.0 µM,35%
same,growth inhibition,[1]; at 33.0 µM,76% (active)
same,growth inhibition,[1]; at 100.0 µM,98% (active)
same,growth inhibition,[2]; at 1.2 µM,3%
same,growth inhibition,[2]; at 3.7 µM,6%
same,growth inhibition,[2]; at 11.0 µM,14%
same,growth inhibition,[2]; at 33.0 µM,75% (active)
same,growth inhibition,[2]; at 100.0 µM,97% (active)
same,growth inhibition,[3]; at 1.2 µM,0%
same,growth inhibition,[3]; at 3.7 µM,1%
same,growth inhibition,[3]; at 11.0 µM,2%
same,growth inhibition,[3]; at 33.0 µM,3%
same,growth inhibition,[3]; at 100.0 µM,-3%
same,growth inhibition,[4]; at 1.2 µM,4%
same,growth inhibition,[4]; at 3.7 µM,5%
same,growth inhibition,[4]; at 11.0 µM,40%
same,growth inhibition,[4]; at 33.0 µM,94% (active)
same,growth inhibition,[4]; at 100.0 µM,98% (active)
same,growth inhibition,[5]; at 1.2 µM,7%
same,growth inhibition,[5]; at 3.7 µM,4%
same,growth inhibition,[5]; [17],35%
same,growth inhibition,[5]; at 11.0 µM,34%
same,growth inhibition,[5]; at 33.0 µM,85% (active)
same,growth inhibition,[5]; [18],94% (active)
same,growth inhibition,[5]; at 50.0 µM,67.2%
same,growth inhibition,[5]; at 100.0 µM,79% (active)
same,growth inhibition,[6]; at 1.2 µM,13%
same,growth inhibition,[6]; at 3.7 µM,15%
same,growth inhibition,[6]; [17],17%
same,growth inhibition,[6]; at 11.0 µM,39%
same,growth inhibition,[6]; at 33.0 µM,86% (active)
same,growth inhibition,[6]; [18],93% (active)
same,growth inhibition,[6]; at 50.0 µM,5.4%
same,growth inhibition,[6]; at 100.0 µM,98% (active)
same,growth inhibition,[7]; at 1.2 µM,9%
same,growth inhibition,[7]; at 3.7 µM,12%
same,growth inhibition,[7]; at 11.0 µM,52%
same,growth inhibition,[7]; at 33.0 µM,97% (active)
same,growth inhibition,[7]; at 100.0 µM,99% (active)
same,growth inhibition,[8]; [17],23%
same,growth inhibition,[8]; [18],90% (active)
same,growth inhibition,[8]; at 50.0 µM,76.7% (active)
same,growth inhibition,[9]; at 1.2 µM,11%
same,growth inhibition,[9]; at 3.7 µM,13%
same,growth inhibition,[9]; at 11.0 µM,32%
same,growth inhibition,[9]; at 33.0 µM,87% (active)
same,growth inhibition,[9]; at 100.0 µM,98% (active)
same,growth inhibition,[10]; [17],22%
same,growth inhibition,[10]; [18],96% (active)
same,growth inhibition,[10]; at 50.0 µM,43.9%
same,growth inhibition,[11]; at 1.2 µM,10%
same,growth inhibition,[11]; at 3.7 µM,11%
same,growth inhibition,[11]; [17],94% (active)
same,growth inhibition,[11]; at 11.0 µM,42%
same,growth inhibition,[11]; at 33.0 µM,90% (active)
same,growth inhibition,[11]; [18],99% (active)
same,growth inhibition,[11]; at 50.0 µM,61.5%
same,growth inhibition,[11]; at 100.0 µM,98% (active)
